Source: PubChem BioAssay (several laboratories)
A selection: hits, their analogues and other compounds. The true share with any hit is near 3%.
KKLEB cytotox – CF airway cell cytotoxicity counter-screen. activity change (cytotoxicity), % at 5 µM. 0.36% of 360,000 active. KKLEB CF airway cells viability, ATPlite luminescence, overnight; stronger effect = lower value; cells stimulated with P. aeruginosa culture filtrate. AID 602141;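 active = corrected activity change at or below -50% at 5 µM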
HIF-2a inh – HIF-2a inhibition. 786-0 RCC cells HIF-2a reporter, luciferase luminescence, overnight. inhibition, % at 18.8 µM. 0.72% of 360,000 active;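 active = inhibition of the luminescence signal of 40% or more relative to plate controls, in a single-dose primary screen at 18.75 µM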
LMP1 NFkB inh – Epstein-Barr LMP1 NF-kappaB reporter inhibition | LMP1-induced NF-kappaB luciferase reporter cells, luminescence | inhibition, % at 12.5 µM | 0.69% of 350,000 active; in the data active = inhibition above about 41%;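 also: 0% = neutral control wells and 100% = reference inhibitor control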
CF NFkB block – blocks PAF-induced NF-kB reporter in cystic fibrosis cells; KKLEB NF-kB-GFP reporter, GFP fluorescence overnight; inhibition, % at 5 µM; 0.86% of 360,000 active;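 active = at least 50% inhibition at 5 µM, scaled per plate between neutral and stimulator controls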;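 also: PAF is a Pseudomonas aeruginosa culture filtrate used as stimulus; plate controls were PAF-stimulated DMSO wells for no effect and unstimulated DMSO wells for full effect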
TRPM1 prom inh – inhibitors of MITF-driven TRPM1 promoter in melanoma cells; 0.83% of 330,000 active; AID 488899; SK-MEL-5 TRPM1 promoter luciferase, 24 h; inhibition, % at 12.5 µM;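 active = mean inhibition across replicates of 60% or more, whatever share of single replicates reaches that level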
Peg3 promoter – reduces Peg3 promoter-driven luciferase expression in HeLa; inhibition, % at 20 µM; HeLa PEG-Prom luciferase reporter, luminescence, overnight; AID 588405; 1.7% of 360,000 active;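 active = inhibition of at least 50% at 20 µM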
Numbers without * were called inactive; ? = inconclusive; / = no result given.

SMILES	KKLEB cytotox	HIF-2a inh	LMP1 NFkB inh	CF NFkB block	TRPM1 prom inh	Peg3 promoter
CC1=C(C)CC2(CC1)C(=O)NC(=O)NC2=O	20	-4	-18	-21	4	61*
Cc1cccc(N2C(=O)NC(=O)/C(=C\c3cccn3-c3ccc(Cl)cc3)C2=O)c1	-6	14	-1	45	?	104*
CCOC(=O)[C@]12Cc3ccccc3[C@H]1N(C(C)C)C(=O)c1ccccc12	/	31	/	/	/	/
O=P(/C=C1\OCc2ccccc21)(Oc1ccccc1)Oc1ccccc1	/	-26	/	/	/	/
CC(C)OP(=O)(Oc1ccc(C(O)C(Cl)(Cl)Cl)cc1)OC(C)C (stereo not given)	-3	18	-2	-4	-7	24
Cc1cccc(C)c1-n1nnnc1C(c1cccc2ccccc12)N1CCC(n2c(=O)[nH]c3ccccc32)CC1 (stereo not given)	-8	-10	/	26	/	43
NC(Cc1ccc(Cl)cc1)c1csc(Nc2ncccn2)n1 (stereo not given)	-26	-18	/	-16	/	11
COC(=O)C1CN(C#N)N(c2ccc(Cl)cc2)C12c1ccccc1-c1ccccc12 (stereo not given)	-102*	90*	37	97*	98*	109*
CCCOC(=O)c1ccc(-[n+]2c(-c3ccccc3)cc(-c3ccccc3)cc2-c2ccccc2)cc1	-10	-9	32	29	64*	48
COC(=O)C1=C(c2ccc(-c3ccccc3)c(F)c2)C[C@@H]2CC[C@H]1N2C(=O)N1CCC(C)CC1	-4	20	45*	15	10	37
C=CCN1C(=O)NC(=O)/C(=C/C=C/c2ccccc2)C1=O	0	16	-20	-14	94*	24
CCCCCn1c(=O)c(C(=O)Nc2cnccn2)c(O)c2ccccc21	-9	-17	30	10	66*	-13
N#CC(C#N)=C(C#N)c1ccc(Nc2ccccc2)cc1	-14	11	-8	53*	0	32
COC(=O)C1=C(c2ccccc2OCc2ccccc2)C[C@@H]2CC[C@H]1N2C(=O)NCCOc1ccccc1Cl	-7	7	9	36	9	-2
CC(=O)OC1CC(OC2C(O)CC(OC3C(O)CC(OC4CCC5(C)C(CCC6C5CC(O)C5(C)C(C7=CC(=O)OC7)CCC65O)C4)OC3C)OC2C)OC(C)C1OC1OC(CO)C(O)C(O)C1O (stereo not given)	-48	87*	83*	86*	70*	95*
CS(=O)(=O)CCN1CC2CCCC(C2)C1	-9	7	-17	2	12	-3
Cc1cccc(C)c1-n1nnnc1C(c1cccs1)N1CCC(n2c(=O)[nH]c3ccccc32)CC1 (stereo not given)	-8	9	/	0	/	29
O=C(O)c1ccc(-[n+]2c(-c3ccccc3)cc(-c3ccccc3)cc2-c2ccccc2)cc1	-5	-7	-4	22	-9	-21
Nc1ncnc2c1ncn2[C@@H]1O[C@H](COP(=O)(O)CP(=O)(O)O)[C@@H](O)[C@H]1O	-3	-27	8	-4	2	-11
C[C@]12CCC3C(CC[C@H]4C[C@@H](O)CC[C@]34C)C1CC[C@@H]2OC(=O)[C@H](N)CCCCN (stereo not given in full)	-11	17	1	17	28	87*
COc1ccc(/C=N\N=C(N)N)cc1	14	7	0	-3	-1	14
CCCCCCC(C)(C)c1ccc([C@@H]2C[C@H](O)CC[C@H]2CCCO)c(O)c1	-10	15	-3	-5	9	83*
Clc1ccc2c(c1)C(OC1CN3CCC1CC3)c1ccccc1CS2 (stereo not given)	-10	25	-15	1	45	97*
CCOC(=O)c1cccc(C2=C(CNC(=O)c3nccs3)[C@H]3CC[C@@H](C2)N3Cc2ccccc2)c1	2	0	12	1	/	8
NC(=O)c1cn(C2OC(CO)C(O)C2O)c2ncnc(N)c12 (stereo not given)	-83*	67*	81*	89*	84*	93*
